Values joined by “and” are separate entries in the source; they are usually repeats but may differ in a detail not shown here. Identical values can stand only once. Records with an inconclusive call do not appear. Active and inactive are the calls of the source. The call rests on the fitted dose curve; in most records, active means well fitted curve in the direction sought with a large enough effect; inconclusive means small, poorly fitted or top-dose-only effect, or another doubt; inactive means no such curve, though single readings can be large; an effect the other way counts as inactive or inconclusive.
Experiments:
[1] = tested on: CRL-7250; experiment: Cytotoxic Profiling of Annotated Libraries Using Quantitative High-Throughput Screening (AID 1296008); settings: Five cell lines viability, CellTiter-Glo ATP luminescence, 48-72 h; max response: active compounds read low; further: nearly all actives have a fitted effect of over 60% in size; on max response: on the % scale 0 is the no-effect control and ±100 the full control effect
In short: (§1)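 Cells exposed to compounds for 48 or 72 hr at 37 degrees Celsius. Viability read as ATP-coupled luminescence with CellTiter-Glo after 10 min at room temperature.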

[2] = tested on: HEK293; experiment: as above; settings: Five cell lines viability, CellTiter-Glo ATP luminescence, 48-72 h; max response: active compounds read low
In short: as §1

[3] = tested on: HaCat; experiment: as above; settings: Five cell lines viability, CellTiter-Glo ATP luminescence, 48-72 h; max response: active compounds read low
In short: as §1

[4] = tested on: KB-3-1; experiment: as above; settings: Five cell lines viability, CellTiter-Glo ATP luminescence, 48-72 h; max response: active compounds read low
In short: as §1

[5] = tested on: NIH3T3; experiment: as above; settings: Five cell lines viability, CellTiter-Glo ATP luminescence, 48-72 h; max response: active compounds read low
In short: as §1

[6] = tested on: HACAT; experiment: qHTS assay to identify novel small-molecules to repurpose for Merkel cell carcinoma treatment (AID 1296009); settings: MCC and control cell lines, CellTiter-Glo viability, 72 h; at 44.8 µM (top of the series) unless noted; further: nearly all actives have a fitted effect of over 60% in size; on activity change, negative = cytotoxicity: on the % scale 0 is the no-effect control and ±100 the full control effect
In short: (§2)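 CellTiter-Glo luminescence after 72 hr compound exposure at 37 degree celsius gave cell viability. Libraries NPC and MIPE were run as 8- and 11-point dose responses; RLUs normalized to DMSO (negative) and no-cell (cytotoxicity) controls.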

[7] = tested on: HEK293T; experiment: as above; settings: MCC and control cell lines, CellTiter-Glo viability, 72 h; series mostly up to 44.8 µM
In short: as §2

[8] = tested on: C33A; experiment: Primary qHTS to identify gynecologic anti-cancer compounds using libraries of approved drugs and bioactive compounds (AID 1345084); settings: Gynecologic cancer cell panel viability, ATPlite luminescence, 48 h; series mostly up to 57.5 µM; further: on the % scale 0 is the no-effect control and ±100 the full control effect; nearly all actives have a fitted effect of over 55% in size
In short: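 Cytotoxicity screen measuring ATP content by luciferase luminescence. Each compound is applied at five concentrations for 48 h at 37 C with 5% CO2.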

[9] = tested on: MCC-13; experiment: qHTS assay to identify novel small-molecules to repurpose for Merkel cell carcinoma treatment (AID 1296009); settings: MCC and control cell lines, CellTiter-Glo viability, 72 h; series mostly up to 46 µM; further: nearly all actives have a fitted effect of over 60% in size; on activity change, negative = cytotoxicity: on the % scale 0 is the no-effect control and ±100 the full control effect
In short: as §2

[10] = tested on: MCC-26; experiment: as above; settings: MCC and control cell lines, CellTiter-Glo viability, 72 h; series mostly up to 46 µM
In short: as §2

[11] = tested on: MKL-1; experiment: as above; settings: MCC and control cell lines, CellTiter-Glo viability, 72 h; series mostly up to 46 µM
In short: as §2

[12] = tested on: MKL-2; experiment: as above; settings: MCC and control cell lines, CellTiter-Glo viability, 72 h; series mostly up to 46 µM
In short: as §2

[13] = tested on: NIH3T3; experiment: as above; settings: MCC and control cell lines, CellTiter-Glo viability, 72 h; at 44.8 µM (top of the series) unless noted
In short: as §2

[14] = tested on: UISO; experiment: as above; settings: MCC and control cell lines, CellTiter-Glo viability, 72 h; series mostly up to 46 µM
In short: as §2

[15] = tested on: WaGa; experiment: as above; settings: MCC and control cell lines, CellTiter-Glo viability, 72 h; series mostly up to 46 µM
In short: as §2

[16] = tested on: SC27B; experiment: qHTS profiling for inhibitors of Plasmodium falciparum proliferation (AID 504749);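 further: 0% = DMSO vehicle and full inhibition = artemisinin control; nearly all actives have a fitted effect of over 60% in size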; settings: P. falciparum in erythrocytes, SYBR Green DNA, 72 h; series mostly up to 28.7 µM
In short: (§3)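 SYBR Green fluorescence (ex 485 nm, em 535 nm) reports parasite DNA after 72 h compound exposure of infected red cells at 0.3% parasitemia, 2.5% hematocrit; signal normalized to 0.29 uM artemisinin and vehicle wells.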

[17] = tested on: TAB109; experiment: as above; settings: P. falciparum in erythrocytes, SYBR Green DNA, 72 h; series mostly up to 28.7 µM
In short: as §3

[18] = tested on: TAB113; experiment: as above; settings: P. falciparum in erythrocytes, SYBR Green DNA, 72 h; series mostly up to 28.7 µM
In short: as §3

[19] = tested on: TAB165; experiment: as above; settings: P. falciparum in erythrocytes, SYBR Green DNA, 72 h; series mostly up to 28.7 µM
In short: as §3

[20] = tested on: W2; experiment: as above; settings: P. falciparum in erythrocytes, SYBR Green DNA, 72 h; series mostly up to 28.7 µM
In short: as §3

C[C@@H]1O[C@@H](O[C@H]2[C@H](O)[C@@H](C(=O)O)O[C@@H](O[C@H]3CC[C@@]4(C)C(CC[C@]5(C)C4CC=C4C6CC(C)(C)CC[C@]6(C(=O)O)CC[C@]45C)C3(C)C)[C@@H]2O[C@@H]2O[C@H](CO)[C@@H](O)[C@H](O)[C@H]2O)[C@H](O)[C@H](O)[C@H]1O (stereo partly specified)
inactive: outcome [1] | outcome [2] | outcome [3] | outcome [4] | max response [5] 1.81% | outcome [6] inactive [at 9.27 µM] | outcome [7] inactive [at 9.27 µM] | activity change, negative = cytotoxicity [8] 0.0448% [at 11.6 µM]

CC(=O)OC(C)OC(=O)C(C)c1ccc(-c2ccccc2)c(F)c1 (stereo unspecified)
inactive: max response [1] -4.19% | max response [2] -11.4% | outcome [3] | max response [4] 1.74% and -23.2% | outcome [5] | outcome [6] | outcome [9] | outcome [10] | outcome [11] | outcome [12] | outcome [13] | outcome [14] | outcome [15] | Potency [8]

C[C@@H]1O[C@@H](O[C@H]2[C@H](OC(=O)[C@]34CCC(C)(C)C[C@H]3C3=CCC5[C@@]6(C)C[C@H](O)[C@H](O[C@@H]7O[C@H](CO)[C@@H](O[C@@H]8O[C@H](CO)[C@@H](O)[C@H](O)[C@H]8O)[C@H](O)[C@H]7O)[C@@](C)(CO)C6[C@H](O)C[C@@]5(C)[C@]3(C)C[C@H]4O)OC[C@H](O)[C@@H]2O)[C@H](O)[C@H](O)[C@H]1O[C@@H]1OC[C@@H](O)[C@H](O[C@@H]2OC[C@](O)(CO)[C@H]2O)[C@H]1O (stereo partly specified)
inactive: max response [1] 4.17% | outcome [2] | outcome [3] | outcome [4] | max response [5] 4.2% | outcome [6] inactive [at 9.27 µM] | outcome [7] inactive [at 9.27 µM] | activity change, negative = cytotoxicity [8] 12.9% [at 6.55 µM]

C[C@@]12C[C@]3(O)O[C@H](O1)[C@]1(COC(=O)c4ccccc4)[C@H]3C[C@@]12O[C@@H]1O[C@H](COC(=O)c2ccccc2)[C@@H](O)[C@H](O)[C@H]1O
inactive: max response [1] -3.18% | outcome [2] | outcome [3] | max response [4] 1.05% | max response [5] 1.22% | outcome [6] inactive [at 17.4 µM] | Potency [7] | Potency [8]

Cc1ccc(Sc2cncc3sc(C(N)=O)cc23)cc1
inactive: outcome [1] | outcome [2] | max response [3] -4.86% | outcome [4] | outcome [5] | Potency [7] | outcome [13]

CC(=O)O[C@H]1CC[C@@]2(CI)C(=CC[C@@H]3[C@@H]2CC[C@]2(C)[C@@H]([C@H](C)CCCC(C)C)CC[C@@H]32)C1
inactive: max response [1] -3.01% | outcome [2] | max response [3] 4.89% | outcome [4] | outcome [5] | outcome [7] inactive [at 9.27 µM] | outcome [13] inactive [at 9.27 µM] | activity change, negative = cytotoxicity [8] 15% [at 11.6 µM]

COc1ccc2c3c1O[C@H]1C[C@@H](O)C=C[C@@]31CCN(C)C2
inactive: Potency [16] | Potency [17] | Potency [18] | Potency [19] | Potency [20] | outcome [1] | outcome [2] | outcome [3] | outcome [4] | max response [5] -4.93% | outcome [6] | Potency [7] | Potency [8]

From PubChem BioAssay (NCATS)
